{"source": "PubChem BioAssay (Tox21)", "note": "Inconclusive results are not listed. Where a call stands in place of a potency, no number is given. Values without a mark were called inactive. Active and inactive are the calls of the source. The call rests on the fitted dose curve; in most records, active means well fitted cell-killing curve with a large enough effect in the repeat runs; inconclusive means weak or mixed curves, or effect the other way; inactive means no such curve, though single readings can be large or run the other way. Potency means the concentration at half of the fitted maximal effect."}
{"assay": "qHTS assay to identify small molecule antagonists of the progesterone receptor (PR) signaling pathway - cell viability counter screen (AID 1346798); further: nearly all actives have a fitted effect of over 50% in size", "settings": "PR-UAS-bla HEK293T viability, CellTiter-Glo luminescence, 16 h; series mostly up to 92.4 µM", "description": "National Center for Advancing Translational Sciences [NCATS]\nNIH Chemical Genomics Center [NCGC]\nU.S. Environmental Protection Agency [EPA]\nNational Institutes of Environmental Health Sciences [NIEHS]\nNational Toxicology Program [NTP]\nU.S. Food and Drug Administration [FDA]\nProgesterone receptor (PR), a nuclear hormone receptor, plays an important role in development, metabolic homeostasis and reproduction. It is activated by the steroid hormone progesterone. Endocrine disrupting chemicals (EDCs) and their interactions with steroid hormone receptors like PR causes disruption of normal endocrine function. To identify the compounds that inhibit PR signaling, a PR-UAS-bla GripTite cell line i.e. PR-UAS-bla HEK293T (Invitrogen, Carlsbad, CA, USA) containing a beta-lactamase reporter gene under the control of an UAS response element was used to screen Tox21 10K compound library. The cytotoxicity of the Tox21 compound library against the PR-bla cell line was tested in parallel by measuring the cell viability using CellTiter-Glo assay in the same wells.\nTox21 Assay Protocol Summary:\nPR-UAS-bla HEK293T cells were dispensed at 3,000 cells/4 uL of assay medium containing 2% charcoal stripped FBS per well into black wall/clear-bottom 1536-well plates using a Multidrop Combi (ThermoFisher Scientific, Waltham, MA) dispenser. After the assay plates were incubated at a 37C and 5% CO2 for 4 hr, 23 nL of compounds dissolved in DMSO, positive controls or DMSO only was transferred to the assay plate by a Pintool station (Kalypsys, San Diego, CA), followed by addition of 1 uL of R5020 in assay medium using a Flying Reagent Dispenser (FRD, Aurora Discovery, San Diego, CA). The plates were incubated at 37C and 5% CO2 for 16 hr. Then 1 uL of LiveBLAzer B/G FRET substrate was added using a Flying Reagent Dispenser, the plates were incubated at room temperature for 2 hours, and fluorescence intensity was measured by an Envision plate reader (PerkinElmer, Shelton, CT). For cell viability readout that measures cytotoxicity, 4 uL/well of CellTiter-Glo reagent was added into the assay plates using a FRD. After 30 min incubation at room temperature, the luminescence intensity in the plates was measured using a ViewLux (PerkinElmer) plate reader."}
{"smiles": "CN1CCN(C2=Nc3cc(Cl)ccc3Nc3ccccc32)CC1", "Potency": "inactive"}
{"smiles": "Cc1ccc(C(C)c2ccc(C)c(C)c2)cc1C", "Potency": "inactive"}
{"smiles": "CCCC[C@H]1CN(CC2CCOCC2)C(=O)OC12CCN(C1(C)CCN(C(=O)c3c(C)ncnc3C)CC1)CC2", "Potency": "inactive"}
{"smiles": "CCCCCCCCCCCCCCCCCBr", "activity change, negative = cytotoxicity": "-0.341% [at 18.9 µM]"}
{"smiles": "CC/C(=C\\C(=N/O)C(N)=O)C(C)[N+](=O)[O-]", "note": "(stereo not given)", "Potency": "inactive"}
{"smiles": "CC[C@@H]1C[C@H](N(Cc2cc(C(F)(F)F)cc(C(F)(F)F)c2)C(C)=O)c2cc(C(F)(F)F)ccc2N1C(=O)OC(C)C", "Potency": "inactive"}
{"smiles": "C=Cc1c(C)c2cc3[nH]c(cc4nc(cc5nc(cc1[nH]2)C(C)=C5CCC(=O)O)C(CCC(=O)O)=C4C)c(C)c3C=C", "Potency": "inactive"}
{"smiles": "CCCCCCCCN(C)C", "Potency": "inactive"}
{"smiles": "C=CC(=O)OCC(C)OCC(C)OCC(C)OC(=O)C=C", "note": "(stereo not given)", "Potency": "inactive"}
{"smiles": "CCCCCCCCCO", "Potency": "inactive"}
{"smiles": "CC(Cc1cccc(C(F)(F)F)c1)NCCOC(=O)c1ccccc1", "note": "(stereo not given)", "Potency": "inactive"}
{"smiles": "Cc1ccc(C)o1", "Potency": "inactive"}
{"smiles": "COc1ccc(OC)c(OC)c1", "Potency": "inactive"}
{"smiles": "CC(O)C1CCCCC1", "note": "(stereo not given)", "Potency": "inactive"}
{"smiles": "C1CCC2OC2C1", "note": "(stereo not given)", "Potency": "inactive"}
{"smiles": "Cc1cc(CC(=O)O)c(C)n1-c1ccc(Cl)cc1", "Potency": "inactive"}
{"smiles": "COc1ccc(C(C)=O)cc1", "Potency": "inactive"}
{"smiles": "CC(=O)/C(C)=C/C1C(C)=CCCC1(C)C", "note": "(stereo not given)", "Potency": "inactive"}
{"smiles": "Cn1c(NCCN(CCO)CCCc2ccc([N+](=O)[O-])cc2)cc(=O)n(C)c1=O", "Potency": "inactive"}
{"smiles": "NCc1ccccc1", "Potency": "inactive"}
{"smiles": "Oc1ccc(O)c2c(O)cccc12", "Potency": "inactive"}
{"smiles": "C=C(C)C(=O)OCCN(C)C", "Potency": "inactive"}
{"smiles": "OCCC1CCCCN1", "note": "(stereo not given)", "Potency": "inactive"}
{"smiles": "CC1=CCC(C(C)C)C=C1", "note": "(stereo not given)", "Potency": "inactive"}
{"smiles": "NCCCN(CCO)CCO", "Potency": "inactive"}
{"smiles": "CCN(CC)CCc1nc(-c2ccccc2)no1", "Potency": "inactive"}
{"smiles": "COCCO", "Potency": "inactive"}
{"smiles": "COCCOCCOCCOCCOC", "Potency": "21.7 µM (active)"}
{"smiles": "Nc1nc(N)c(-c2ccccc2)s1", "Potency": "inactive"}
{"smiles": "Cc1cccc(C(C)(C)C)c1O", "Potency": "inactive"}
{"smiles": "CCN(CC)CCOC(=O)C1(c2ccccc2)CCCC1", "Potency": "inactive"}
{"smiles": "ClC(Cl)(Cl)c1ccc(C(Cl)(Cl)Cl)cc1", "Potency": "inactive"}
{"smiles": "NC[C@H]1O[C@H](O[C@H]2[C@H](O)[C@@H](O[C@H]3O[C@H](CO)[C@@H](O)[C@H](N)[C@H]3O)[C@H](N)C[C@@H]2N)[C@H](O)[C@@H](O)[C@@H]1O", "activity change, negative = cytotoxicity": "1.76% [at 8.39 µM]"}
{"smiles": "O=C(CC(=O)c1ccccc1)c1ccccc1", "Potency": "inactive"}
{"smiles": "CC(C)c1ccc2c(C(C)C)cc(C(C)C)c(S(=O)(=O)O)c2c1", "Potency": "inactive"}
{"smiles": "CC[C@]12CCCN3CCc4c(n(c5ccccc45)C(=O)C1)[C@@H]32", "Potency": "inactive"}
{"smiles": "CCN(CC)CCNC(C(=O)OCCC(C)C)c1ccccc1", "note": "(stereo not given)", "Potency": "inactive"}
{"smiles": "OCC1CC2CC1C1CCC(CO)C21", "note": "(stereo not given)", "Potency": "27.3 µM (active)"}
{"smiles": "FC(F)(F)C(F)(F)C(F)(F)C(F)(F)C(F)(F)C(F)(F)CCI", "Potency": "inactive"}
{"smiles": "CNS(=O)(=O)Cc1ccc2[nH]cc(CCN(C)C)c2c1", "Potency": "inactive"}
